These compounds were tested against Focal adhesion kinase 1 (Homo sapiens) (UniProt Q05397) (assay: PTK2 protein binding on printed compound slides – biochemical, small-molecule microarray, 635/667 nm fluorescence, BSA, DTT, primary screen (AID 1130;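 also: composite of spot emission at 667 nm and signal to noise over triplicate slides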)). Settings: 635 nm fluorescence, higher = more signal.
Sequence of Focal adhesion kinase 1 (Homo sapiens) (Q05397 whole entry, looked up): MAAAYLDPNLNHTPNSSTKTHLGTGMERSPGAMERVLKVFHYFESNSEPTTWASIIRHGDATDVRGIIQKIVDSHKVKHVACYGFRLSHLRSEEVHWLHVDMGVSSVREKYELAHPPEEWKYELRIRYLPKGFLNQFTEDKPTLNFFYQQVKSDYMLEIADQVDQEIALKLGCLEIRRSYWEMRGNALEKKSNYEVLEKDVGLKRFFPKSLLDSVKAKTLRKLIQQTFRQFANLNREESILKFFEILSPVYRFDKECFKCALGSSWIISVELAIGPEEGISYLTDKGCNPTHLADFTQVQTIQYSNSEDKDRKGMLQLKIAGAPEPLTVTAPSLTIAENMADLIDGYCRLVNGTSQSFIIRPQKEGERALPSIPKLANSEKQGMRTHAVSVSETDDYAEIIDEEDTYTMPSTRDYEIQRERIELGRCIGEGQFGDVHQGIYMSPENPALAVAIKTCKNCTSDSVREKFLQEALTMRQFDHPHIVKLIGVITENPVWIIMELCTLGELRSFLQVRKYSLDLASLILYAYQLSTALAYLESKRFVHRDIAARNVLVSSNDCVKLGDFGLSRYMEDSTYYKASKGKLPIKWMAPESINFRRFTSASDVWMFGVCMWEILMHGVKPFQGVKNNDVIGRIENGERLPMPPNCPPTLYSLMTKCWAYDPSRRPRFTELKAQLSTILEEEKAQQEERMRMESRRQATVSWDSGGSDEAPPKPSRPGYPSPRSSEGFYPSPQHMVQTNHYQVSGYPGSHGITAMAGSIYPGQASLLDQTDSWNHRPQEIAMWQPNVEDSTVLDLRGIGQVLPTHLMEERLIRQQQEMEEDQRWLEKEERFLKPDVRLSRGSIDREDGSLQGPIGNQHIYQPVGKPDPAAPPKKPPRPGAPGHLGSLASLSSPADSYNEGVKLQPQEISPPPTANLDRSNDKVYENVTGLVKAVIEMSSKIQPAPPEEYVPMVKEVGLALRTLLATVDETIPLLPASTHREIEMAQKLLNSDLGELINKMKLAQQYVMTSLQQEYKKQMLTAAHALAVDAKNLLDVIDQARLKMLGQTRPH

SMILES | composite z-score
CC(C)CCN1CCc2nc(COc3ccccc3)c3c(c2C1)CO[C@@H](C)C3 | 0.233
O=C(NN=C1C[C@@H](O)[C@@H](O)[C@@H]2[C@@H]3C(=O)N(Cc4ccccc4)C(=O)[C@@H]3CC[C@@H]12)OCc1ccccc1 | -0.0741
CO[C@@H]1COC(=O)[C@@H](C)COC(=O)[C@@H](C)NC(=O)CC=C[C@@H]1C | -0.149
CO[C@@H]1COC(=O)CC=C[C@@H](C)[C@@H]2C=C[C@H](O)[C@@H](COC(=O)CC=C[C@H]1C)O2 | -0.649
COC(=O)[C@@H]1CC[C@H](C)[C@@H](c2ccc(C)cc2)N1C(=O)c1ccc(C=NO[C@H](C)c2cn([C@H](CO)Cc3ccccc3)nn2)cc1 | 0.926
CCC=CCCC(OC(=O)c1ccc(Br)cc1)C1=CCCCC1=O (stereo not drawn) | 0.408
CO[C@H]1COC(=O)[C@@H](C)COC(=O)[C@H](COCc2ccccc2)NC(=O)CC=C[C@H]1C | -0.0555
CCOC(=O)CCN1C(=O)[C@H]2[C@H]3[C@H](O)[C@H](O)CC(=NOCC(C)C)[C@H]3CC[C@H]2C1=O | -0.0454
C#CCCCON=C1C[C@@H](O)[C@@H](O)[C@@H]2[C@@H]3C(=O)N(CC)C(=O)[C@@H]3CC[C@@H]12 | -0.229
CON=C1[C@H]2CCn3c(=O)n(-c4ccccc4)c(=O)n3[C@H]2[C@H](O)[C@@H]2O[C@H]12 | 0.295
CC(C)=CCCC(C)=CCON=C1C[C@@H](O)[C@@H](O)[C@@H]2[C@@H]3C(=O)N(C(C)(C)C)C(=O)[C@@H]3CC[C@@H]12 | 0.057
CC(C)(C)N1C(=O)[C@H]2[C@H]3[C@H](O)[C@H](O)CC(=O)[C@@H]3CC[C@H]2C1=O | -0.0066
CC(=O)OC[C@H]1O[C@H](CC=NO[C@H](C)c2cn([C@H](CO)Cc3ccccc3)nn2)C=C[C@@H]1OC(C)=O | -0.0453
C=Cc1ccc([C@H]2N[C@H](C(=O)O)CC[C@@H]2C)cc1 | -0.584
O=C(C=Cc1ccc2c(c1)OCO2)c1ccc(F)cc1 | -0.174
C[C@@H]1CC[C@H]2C(=O)O[C@@H](Cc3ccccc3)CN2[C@H]1c1ccc(Br)cc1 | 0.217
C=CC1=C[C@H](O)[C@@H]2O[C@@H]2C12OCCCO2 | 0.172

SMILES | composite z-score
CCN1C(=O)[C@H]2[C@H]3[C@H](O)[C@H](O)CC(=NO[C@@H](C)c4cn([C@H](CO)Cc5ccccc5)nn4)[C@@H]3CC[C@H]2C1=O | -0.0643
CCOC(=O)[C@H](Cc1ccccc1)NC(=O)CCC1CC(OC(=O)NCc2ccc3c(c2)OCO3)CC2(CCCC(COC(=O)NCCC(C)C)O2)O1 (stereo partly drawn) | 0.234
O=C1[C@H]2[C@H]3[C@H](O)[C@H](O)CC(=NOC[C@@H](O)COCc4ccco4)[C@H]3CC[C@H]2C(=O)N1C[C@@H]1CCCO1 | -0.173
CC(C)=NO[C@H](C)c1cn([C@H](CO)Cc2ccccc2)nn1 | 0.548
O=C1CCCC=C1C(O)CCCCBr (stereo not drawn) | -0.0308
COC(=O)CC=C[C@@H](C)[C@@H](C=NOC[C@@H](O)[C@H]1O[C@@H]2OC(C)(C)O[C@@H]2[C@H]1O)NS(=O)(=O)c1ccc(C)cc1 | -0.196
CCOC(=O)[C@H](Cc1ccccc1)NC(=O)CCC1CC(OC(=O)NCCc2ccc(F)cc2)CC2(CCCC(COC(=O)NCc3ccccc3)O2)O1 (stereo partly drawn) | 0.254
COC(=O)CC=C[C@@H](C)[C@@H](C=NOC(C)CN1CCCc2nc(C)c(C)cc21)OC (stereo partly drawn) | 0.0673
O=C1CCCC=C1C(O)CCOC(c1ccccc1)(c1ccccc1)c1ccccc1 (stereo not drawn) | -0.0057
C[C@@H]1C=CCC(=O)OC[C@H]2O[C@@H](C=C[C@@H]2O)[C@H](C)C=CCC(=O)OC1 | 1.7
CO[C@@H]1C=CCC(=O)N[C@@H](C)C(=O)OC[C@@H](OC)[C@H](C)CCCC(=O)OC[C@H]1C | -0.195
Cc1ccc(S(=O)(=O)OC[C@H]2CN3[C@H](c4ccc(Br)cc4)[C@@H](C)CC[C@H]3C(=O)O2)cc1 | 0.0817
CC(C)=CCCC(C)=CCON=C1C[C@@H](O)[C@@H](O)[C@@H]2[C@@H]3C(=O)N(C4CCCCC4)C(=O)[C@@H]3CC[C@@H]12 | 0.0165
O=C1C=C[C@@H](O)[C@@H]2[C@@H]3C(=O)N(C[C@@H]4CCCO4)C(=O)[C@@H]3CC[C@@H]12 | 0.18
CCOC(=O)[C@H](CC(C)C)NC(=O)CCC1CC(OC(=O)NCc2cccc3ccccc23)CC2(CCCC(COC(=O)NCCCN3CCCC3=O)O2)O1 (stereo partly drawn) | 0.205
Cc1ccc(S(=O)(=O)N[C@H]2COC(=O)CC=C[C@@H](C)COC(=O)CC=C[C@@H]2C)cc1 | 0.309

Source: PubChem BioAssay
